Assay results from PubChem BioAssay AID1443 (Sanford-Burnham Center for Chemical Genomics, 2008).
The whole screen tested about 220,000 compounds, of which about 880 (0.4%) were called active. Many of the other results were omitted from the sample, so actives are more common in it than they were. Unmarked numbers belong to inactive results.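 How the source made its calls: active means cell killing above 50% in the first pass at 4 µM, then a duplicate retest at 5 µM averaging 50% or more; inactive means the rest.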

Test: compounds killing PPC-1 cancer cells with TRAIL present, primary screen, TRAIL potentiator project, ATPLite luminescence, uHTS (AID 1443);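 further: plate controls were cells with TRAIL plus DMSO for no effect and medium-only wells lacking cells for full effect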
Details: PPC-1 cells + TRAIL, ATPLite viability luminescence, hits give high values; at 4 µM unless noted

Going from `COc1ccc(CCNCC(O)Cn2ccc3ccccc32)cc1OC` (configuration not stated) to `COc1ccccc1CNC(=O)c1ccc(SC)cc1OC`, the cell killing (% activity) rises from -2.7% to 16.9%.

Compared with `CC(=O)NC1C(Oc2ccc(C)cc2)OC2COC(c3ccco3)OC2C1O` (configuration not stated), `Cc1ccc(C(=O)N/C(=C\c2ccco2)C(=O)NC2CCS(=O)(=O)C2)cc1` (configuration not stated) is higher in cell killing (% activity): 2.4% for the first, 9.8% for the second.

Going from `COc1cccc(/C=N\NC(=O)C2=NNC(=O)C2C)c1O` (configuration not stated) to `COc1cccc(/C=N/Nc2cc(C)nc(-c3ccccc3O)n2)c1O`, the cell killing (% activity) falls from 24.7% to 21.2%.

Compared with `O=C(/C=C/c1ccccc1)Oc1coc(CSc2ncccn2)cc1=O`, `CCOc1cccc(/C=C/c2ccc3ccccc3n2)c1OC(C)=O` is higher in cell killing (% activity): 5.1% for the first, 49.3% for the second.

First: Cc1nc2cc(NCc3cccs3)ccc2n1C
Second: Nc1ncc(-c2cc3ccccc3oc2=O)s1
The cell killing (% activity) of the first is lower: 1.5% for the first, 11.4% for the second.

Compared with `COc1ccc(-c2nc(SCC(=O)N3CCOCC3)n[nH]2)cc1`, `COc1ccc(-c2ccnc(SCC(=O)N3CCOCC3)n2)cc1` is higher in cell killing (% activity): 4.4% for the first, 20.6% for the second.

First: NC(=O)COC(=O)/C=C/c1ccc2ccccc2n1
Second: O=C(Nc1ccccc1)C1CC(=O)n2c(nc3ccccc32)N1 (configuration not stated)
The cell killing (% activity) of the first is higher: 14.6% for the first, 1.1% for the second.

Compared with `Cc1ccc(C(=O)NNc2ncnc3ccccc23)cc1`, `Cc1ccc(C)n1NC(=O)c1ccc([N+](=O)[O-])cc1` is lower in cell killing (% activity): 35.9% for the first, 11.3% for the second.

Compared with `CC(C)c1ccc(NC(=S)NNc2ccc(Cl)c(C(=O)O)c2)cc1`, `COc1ccc(OC)c(C(=O)c2ccc(Cl)cc2)c1` is lower in cell killing (% activity): -1.7% for the first, -11.3% for the second.

Going from `CC(c1ccccn1)N(CCN(C)C)C(=S)Nc1ccccc1F` (configuration not stated) to `COc1cc(SC)ccc1C(=O)NCCOc1ccccc1Cl`, the cell killing (% activity) falls from 20.3% to 9.8%.

Going from `COc1cc2c(cc1OC)C(=O)NCC(C)(C)O2` to `COc1ccc(C(=O)Nc2nncs2)c(OC)c1`, the cell killing (% activity) rises from 20.2% to 21.1%.

Going from `CCC/C(C)=N\Nc1nc2c(c(=O)n(C)c(=O)n2C)n1C` to `CCOC(=O)c1sc(NC(=O)CSc2nc3c(c(=O)n2-c2ccccc2)SCC3)c(C(=O)OCC)c1C`, the cell killing (% activity) falls from 8% to 5.5%.

First: O=C(c1cn(-c2ccccc2)nc1-c1cc2ccccc2oc1=O)N1CCOCC1
Second: COc1cc(OC)c2ccc(=O)oc2c1C(CCN1CCN(c2ccccc2)CC1)c1ccc2c(c1)OCO2 (configuration not stated)
The cell killing (% activity) of the first is higher: 28.2% for the first, -2.2% for the second.

Going from `O=C(O)COCC(=O)NCc1csc2ccc(Cl)cc12` to `O=C(Nc1nnc(SCc2ccccc2Cl)s1)c1cccc([N+](=O)[O-])c1`, the cell killing (% activity) falls from 6.2% to 2.1%.

Compared with `CCOC(=O)c1c(C)[nH]c(=S)c(C#N)c1-c1ccccc1`, `CCOC(=O)C1=C(c2ccc(OC)cc2)C(=O)c2ccccc2C1=O` is higher in cell killing (% activity): 18.1% for the first, 23.5% for the second.

First: Cc1cccc(C2c3[nH]c4ccccc4c3CCN2C(=O)c2cc(-c3cccn3C)n[nH]2)n1 (configuration not stated)
Second: CN(C)/C=C(/C(=O)c1ccc(Cl)c(Cl)c1)c1nnnn1-c1ccccc1
The cell killing (% activity) of the first is lower: -11.4% for the first, 10.3% for the second.

Compared with `Cc1ccnc(NC(=O)c2ccoc2C)c1`, `O=S(=O)(NCC1CCCO1)c1cnc(Cl)c(Cl)c1` (configuration not stated) is lower in cell killing (% activity): 0% for the first, -24.2% for the second.

In the case of `CC(C)NC(=O)NCCCCCCS(C)=O` (configuration not stated), the cell killing (% activity) was 20.6%.

In the case of `COc1cccc(/C=N/NC(=O)c2[nH]nc3c2CCc2ccccc2-3)c1O`, the cell killing (% activity) was 57.1% (active).
For `CCOc1ccc(-c2ccc(SCC(=O)N3CCOCC3)nn2)cc1`, the cell killing (% activity) was 56.9% [at 5 µM] (active).
In the case of `COc1cccc(/C=C/c2ccc3ccccc3n2)c1OC(C)=O`, the cell killing (% activity) was 70.3% [at 5 µM] (active).
With `O=c1oc2ccccc2cc1-c1cn(-c2ccccc2)c(=S)[nH]1` the cell killing (% activity) was 57.2% (active).
In the case of `CCOC(=O)c1c(C)[nH]c2c1-c1ccccc1C(=O)C2=O`, the cell killing (% activity) was 96.5% [at 5 µM] (active).
With `COc1cc(SC)ccc1C(=O)Nc1cc(C)ccn1` the cell killing (% activity) was 53.7% [at 5 µM] (active).
For `COc1cc(SC)ccc1C(=O)Nc1nc(C)cs1`, the cell killing (% activity) was 96% [at 5 µM] (active).
